Screens deposited in PubChem BioAssay by National Center for Advancing Translational Sciences (NCATS).
Pf growth 96h – P. falciparum growth inhibition at 96 hours; Potency, µM (titrated, usually from 28.7 µM), actives largely listed as inhibitors; P. falciparum luciferase reporter growth, 96 h; 320,000 tested, 6.9% active
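Cell-based qHTS: luciferase-tagged P. falciparum in erythrocytes (2% hematocrit, 0.05% parasitemia final) incubated with compounds for 96 hours, 37 C, 5% CO2; luciferase detection reagent then added and luminescence measured.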
Pf growth 48h – inhibits P. falciparum growth in the first generation, 48 h. P. falciparum luciferase growth in erythrocytes, 48 h. Potency, µM (series often up to 28.7 µM), hits mostly inhibitors. 310,000 tested, 5.9% active. AID 504832
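Firefly luciferase activity from engineered P. falciparum reports growth; inhibitors lower the luminescent signal. Cultures contained 2% hematocrit erythrocytes at 0.1% final parasitemia.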
Sm TGR inh – S. mansoni TGR enzyme inhibition; AID 485364; Q962Y6; 360,000 tested, 3% active; Potency, µM (series often up to 114 µM), actives largely listed as inhibitors; purified TGR, DTNB reduction, TNB absorbance 405 nm; further: nearly all actives have a fitted effect of over 60% in size
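Kinetic colorimetric format: TGR-catalysed, NADPH-driven DTNB reduction monitored via TNB absorbance. Enzyme dispensed at 20 nM; compound exposure 15 min at room temperature before reaction start.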
AmpC inh detg – AmpC beta-lactamase inhibition with detergent present; AmpC hydrolysis of nitrocefin, absorbance 480 nm, 0.01% Triton; Potency, µM (top dose mostly 114 µM), usual class: inhibitors; 370,000 tested, 0.041% active; further: nearly all actives have a fitted effect of over 25% in size
Target sequence (P00811 whole entry, looked up): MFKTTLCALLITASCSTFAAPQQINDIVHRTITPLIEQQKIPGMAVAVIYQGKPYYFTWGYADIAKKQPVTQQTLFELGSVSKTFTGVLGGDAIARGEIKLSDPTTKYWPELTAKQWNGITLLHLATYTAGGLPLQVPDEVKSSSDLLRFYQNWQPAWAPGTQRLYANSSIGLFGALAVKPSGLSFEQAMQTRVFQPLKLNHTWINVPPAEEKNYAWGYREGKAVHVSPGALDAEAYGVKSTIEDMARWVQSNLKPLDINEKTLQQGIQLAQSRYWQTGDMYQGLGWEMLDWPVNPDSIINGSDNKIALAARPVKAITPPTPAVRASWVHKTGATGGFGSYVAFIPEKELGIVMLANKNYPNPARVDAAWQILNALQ
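20 mM phosphate pH 7.0 + 0.01% (detergent screen) or 0.0001% Triton X-100; 5.3 nM AmpC reagent; cpd preinc 15 min RT; nitrocefin (800 uM stock) to start; A480 q20 s × 4 min; Activity was normalised to no-enzyme and no-compound control wells.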
AmpC inh no detg – AmpC beta-lactamase inhibition without detergent; AmpC nitrocefin hydrolysis, absorbance 480 nm, 0.0001% Triton; 330,000 tested, 0.52% active; Potency, µM (highest dose often 57.1 µM), actives largely listed as inhibitors; P00811; further: nearly all actives have a fitted effect of over 20% in size
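AmpC (5.3 nM in the dispensed reagent) in 20 mM phosphate pH 7.0 with 0.01% (detergent screen) or 0.0001% Triton X-100 was preincubated with compounds for 15 min at room temperature. Nitrocefin was then added from an 800 uM solution, and hydrolysis was followed at 480 nm.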
SARS PLP yeast – inhibitors of SARS-CoV papain-like protease in yeast; 330,000 tested, 0.19% active; Potency, µM (top dose mostly 32.9 µM), hits mostly activators; S. cerevisiae expressing SARS-CoV PLpro, growth rescue; AID 485353; calls by dose curve; further: nearly all actives have a fitted effect of over 55% in size
Numbers stand for hits; n = inactive; u = inconclusive; x = no result shown. Rows were chosen to be rich in hits. Some 12% of all compounds tested hit in one or more screens of this group. Unless noted, the call rests on the fitted dose curve; in most records, active means well fitted curve in the direction sought with a large enough effect; inconclusive means small, poorly fitted or top-dose-only effect, or another doubt; inactive means no such curve, though single readings can be large; an effect the other way counts as inactive or inconclusive.

SMILES	Pf growth 96h	Pf growth 48h	Sm TGR inh	AmpC inh detg	AmpC inh no detg	SARS PLP yeast
Cn1cnc(S(=O)(=O)N2CCCC(C(=O)NCc3ccccc3)C2)c1 (centres undefined)	x	x	n	n	x	x
Cc1cc(Nc2ccc(F)cc2F)nc(-n2nc(C)cc2C)n1	x	x	n	n	x	x
CCCCC1C2=C(CC(C)(C)CC2=O)OC2=C1C(=O)CC(C)(C)C2	11.7µM	u	n	n	n	n
Cc1ccc(NC(=O)CSc2nnc(-c3ccco3)c(-c3ccco3)n2)cc1	u	n	u	n	n	u
CCN(CC)Cc1cc(Nc2ccnc3cc(Cl)ccc23)ccc1O	0.0033µM	0.0047µM	n	n	n	n
CCc1cccc(NC(=O)CN(C)S(=O)(=O)c2ccc3c(c2)n(C)c(=O)c(=O)n3C)c1	x	x	n	n	x	x
CC(CC(C#N)(c1ccccc1)c1ccccc1)N(C)C (centres undefined)	x	x	x	x	n	n
CC(=O)Nc1ccc(S(=O)(=O)N2CCC(c3nc4ccccc4[nH]3)CC2)cc1	x	8.28µM	n	n	n	n
O=C(CSc1nc2ccccc2nc1Cc1ccccc1)Nc1ccc2c(c1)OCO2	x	x	n	n	x	x
COC(=O)CNC(=O)Cn1c(=O)n(Cc2ccc(F)cc2)c(=O)c2sccc21	12µM	n	n	n	n	n
COc1ccc(C2(c3ccc(OC)cc3)NC(=O)N(CC(=O)NC3(C#N)CCCC3)C2=O)cc1	u	u	n	u	n	n
COc1ccc(Br)cc1CNC(=O)c1nn(-c2ccc(C)cc2)c(=O)c2c1c1ccccc1n2C	x	x	n	n	x	x
OCCC1CN(C2CCN(c3ccccc3F)CC2)CCN1Cc1ccccc1 (centres undefined)	n	n	n	n	n	n
COC(=O)c1cc(Br)ccc1NC(=O)CSCc1c(C)noc1C	u	u	n	n	n	n
CC(C)CC(=O)O/N=C1\C(=O)N(Cc2ccc(Cl)cc2)c2ccc([N+](=O)[O-])cc21	5.22µM	u	n	u	n	n
CC(C(=O)Nc1ccccc1)c1ccc(-c2ccccc2)c(F)c1 (centres undefined)	u	x	n	u	11µM	n
CC(C)CN1CCN(Cc2cc3ccccc3[nH]2)CC1CCO (centres undefined)	u	u	n	n	n	n
CN(C)c1ccc(-c2ccncc2)cc1	x	n	n	u	n	n
Cc1ccc(C2c3[nH]c4ccccc4c3C[C@H]3C(=O)N(c4ccccc4C(=O)NCCN4CCOCC4)C(=O)N23)cc1 (some centres undefined)	u	15µM	n	u	n	n
Cc1cc(C)c(S(=O)(=O)Cc2ccccc2)c(=O)[nH]1	u	n	n	n	n	n
O=C(Nc1ccccc1N1CCN(C(=O)c2ccc(Cl)cc2)CC1)c1cc2ccccc2o1	x	u	n	n	n	n
Cc1cccc(/C(N)=N/OC(=O)c2ccoc2C)c1	n	u	n	n	n	n
COc1cccc(CNC(=O)c2c(C)oc3nc(C)nc(N4CCOCC4)c23)c1	x	x	n	n	x	x
COc1ccc(-c2nnc(SCC(=O)Nc3ccc(F)cc3)s2)cc1	x	x	n	n	x	x
Cc1cc2c(cc1S(=O)(=O)N(CCN(C)C)Cc1ccccc1)OCC(=O)N2	x	x	n	n	x	x
SMILES	Pf growth 96h	Pf growth 48h	Sm TGR inh	AmpC inh detg	AmpC inh no detg	SARS PLP yeast
CCN(CC)C(=O)c1sc2nc(-c3cccs3)cc(-c3cccs3)c2c1N	u	4.1µM	89µM	n	n	n
CC(=O)c1c(C)[nH]c(C2=NNC(=NC(C)(C)C)SC2)c1C	2.6µM	n	n	n	n	n
CC(/C=N/NC(=O)c1cc(-c2ccccc2)nc2ccccc12)=C\c1ccco1	u	n	n	n	n	n
COc1ccccc1-c1c(C#N)c(N)nc2c1CCc1ccccc1-2	n	12µM	n	u	n	n
O=C(CCCSc1nc2ccccc2[nH]1)NCc1ccccc1F	n	n	n	n	n	n
C=CCOc1cccc(C2C(C(=O)c3ccco3)=C(O)C(=O)N2Cc2ccco2)c1 (centres undefined)	n	n	31.6µM	n	n	n
Cc1nc([N+](=O)[O-])c(Br)n1CC(=O)c1ccccc1	x	u	3.98µM	n	n	n
Cn1c(=O)c2c(-c3ccccc3)n3c(c2n(C)c1=O)C(c1ccc([N+](=O)[O-])cc1)Nc1ccccc1-3 (centres undefined)	x	x	n	n	x	x
CN(CC(=O)Nc1ccccc1Cl)C(=O)c1ccc(-c2cccc(C(F)(F)F)c2)o1	0.415µM	2.08µM	u	u	n	n
Cc1ccc2nc(N3CCN(CCO)CC3)nc(-c3ccccc3)c2c1	u	u	n	n	n	n
Cc1cc(C(=O)C(C)Sc2cccc[n+]2[O-])c(C)n1-c1ccc(Cl)cc1 (centres undefined)	12µM	n	u	n	n	n
O=C(/C(Br)=C/Nc1cc(Cl)ccc1Cl)C(F)(F)F	n	n	22.4µM	n	n	n
COc1cccc(-c2cccc(NC(=O)C3CCN(Cc4cnn(C)c4)CC3)c2)c1	u	u	n	n	n	n
COc1ccc(C(=O)NCC(=O)N/N=C/C(C)=C/c2ccco2)cc1OC	n	n	u	u	n	n
COc1ccccc1OC(C)C(=O)N1CCc2ccccc21 (centres undefined)	n	10.4µM	n	n	n	n
Cc1ccc(SCC(=O)Nc2cccc(S(=O)(=O)N3CCOCC3)c2)cc1C	u	17µM	n	n	n	n
O=C(Cc1ccccc1[N+](=O)[O-])OCC(=O)c1ccccc1Br	x	x	x	x	n	n
COc1ccccc1N1CCN(C(=O)c2ccc(-c3ccc(Cl)cc3)o2)CC1	12µM	u	n	u	n	n
CCOc1ccccc1NC(=S)NC(=O)C1CCCCC1	u	u	8.91µM	n	n	n
Cc1cc(C)c(C)c(S(=O)(=O)N2CCC(C(=O)Nc3ccncc3)CC2)c1C	13µM	u	n	n	n	n
CC(C)(C)C(=O)Nc1ccc(C(=O)N/N=C/c2ccccc2OC(=O)c2ccc(Cl)cc2)cc1	u	u	n	n	n	n
c1cn2cc(CN3CCOCC3)nc2s1	u	n	n	u	n	n
O=C(CN1CCCN(S(=O)(=O)c2ccc(F)cc2)CC1)Nc1cccc(F)c1	n	n	39.8µM	u	n	n
C=C(C)CNC(=S)Nc1cccc(N)n1	n	n	2.8µM	n	n	n
